Screening results: PubChem, several laboratories
Bcl-xL primary = Bcl-xL (human) inhibition; GST-Bcl-xL / FITC-Bim BH3 peptide fluorescence polarization; inhibition, % at 10.9 µM; Q07817; AID 2129; 0.7% of 320,000 active;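 active means inhibition above the mean of all tested compounds plus 3 SD, cutoff set per campaign, cut at about 30% in these data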;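 further: inhibitors lower millipolarization by displacing the labeled peptide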
E coli Lon inh = inhibitors of E. coli Lon protease. 0.42% of 360,000 active. inhibition, % at 7.94 µM. P0A9M0. AID 602123. purified E. coli Lon protease, fluorescence polarization; in the data active means inhibition above about 13%, passing the limit was not always enough
GLD-1 TGE inh = GLD-1-TGE RNA interaction inhibition (C. elegans); purified GLD-1 + fluorescein TGE RNA, fluorescence polarization; 0.44% of 320,000 active; inhibition, % at 5.96 µM; Q17339;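 active means percent inhibition above a per-plate cutoff, the plate mean of test compounds plus 3 SD, cut at about 30% in these data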
Target sequence (Q17339 whole entry, looked up): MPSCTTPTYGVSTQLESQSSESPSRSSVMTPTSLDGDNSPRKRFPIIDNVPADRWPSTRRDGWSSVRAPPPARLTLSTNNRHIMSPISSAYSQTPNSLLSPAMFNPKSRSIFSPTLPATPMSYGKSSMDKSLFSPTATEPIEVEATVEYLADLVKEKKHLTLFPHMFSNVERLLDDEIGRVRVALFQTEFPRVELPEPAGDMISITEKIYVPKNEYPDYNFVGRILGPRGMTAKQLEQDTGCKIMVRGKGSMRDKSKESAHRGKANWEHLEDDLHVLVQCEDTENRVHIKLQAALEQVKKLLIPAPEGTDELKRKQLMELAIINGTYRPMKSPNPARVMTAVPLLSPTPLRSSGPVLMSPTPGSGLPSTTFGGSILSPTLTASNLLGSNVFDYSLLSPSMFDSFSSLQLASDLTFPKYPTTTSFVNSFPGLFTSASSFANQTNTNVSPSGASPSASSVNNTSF
EBV gp42 inh = inhibitors of Epstein-Barr virus glycoprotein 42. Q1HVG2. Fluorescence polarization binding assay, mP read-out. inhibition, % (tested at 21.74 µM). 0.42% of 220,000 active. AID 1085; in the data active means inhibition above about 50%
Target sequence (Q1HVG2 whole entry, looked up): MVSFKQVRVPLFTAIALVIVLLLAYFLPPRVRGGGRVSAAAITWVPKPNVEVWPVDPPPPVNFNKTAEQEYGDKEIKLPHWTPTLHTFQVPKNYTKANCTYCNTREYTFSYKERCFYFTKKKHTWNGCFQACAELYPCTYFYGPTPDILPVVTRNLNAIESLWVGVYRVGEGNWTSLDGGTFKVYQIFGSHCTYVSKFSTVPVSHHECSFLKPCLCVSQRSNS
MEX-5 binding = C. elegans MEX-5 TCR-2 RNA binding activity. Q9XUB2. MEX-5/FITC-TCR2 RNA binding, fluorescence polarization; stronger effect = lower value. activity score (negative = inhibition of binding), % at 10 µM. 0.38% of 300,000 active;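 active means inhibition past about -25% in most replicates, and total fluorescence under double the plate's negative control median, limit read from the data; inconclusive means replicates evenly split on the limit, or fluorescence at least double controls; inactive means too little inhibition in most replicates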
Of the large screens only hits and unclear results are named; the others gave an inactive call. The list is not random: actives were taken first. Their share in the collection is about 1.3%.

C[C@H](NC(=O)c1ccco1)C(=O)Nc1ccc(C#N)cc1	none (no result: EBV gp42 inh)
Cc1ccc(Nc2nc(N)nc(N)c2N=O)cc1Cl	none (no result: Bcl-xL primary, GLD-1 TGE inh, EBV gp42 inh, MEX-5 binding)
C/C(=N\NC(=O)c1nnn(-c2nonc2N)c1-c1cccs1)c1cccc(O)c1	MEX-5 binding -63 (no result: EBV gp42 inh)
O=C(NCCCc1ccccc1)c1cc(COc2ccc(F)cc2Cl)on1	Bcl-xL primary 35 (no result: EBV gp42 inh)
O=c1oc2cc(O)c(Cl)cc2c2ccccc12	none
CCOC(=O)C(C)N1C(=O)S/C(=C\c2ccc(-c3ccccc3C(=O)O)o2)C1=O (configuration not stated)	Bcl-xL primary 31 (no result: EBV gp42 inh)
O=C(/C=C/c1ccc(O)c(O)c1)OC1C(O)CC(OC(=O)/C=C/c2ccc(O)c(O)c2)(C(=O)O)CC1O (configuration not stated)	MEX-5 binding -32
CCN(CC(=O)Nc1ccc(OC)cc1)CC(=O)Nc1cccc(S(=O)(=O)N2CCOCC2)c1	none (no result: Bcl-xL primary, GLD-1 TGE inh, EBV gp42 inh, MEX-5 binding)
C/C(=N\NC(=O)c1cccc(F)c1)c1ccc(NC(=O)Cc2ccccc2)cc1	none (no result: Bcl-xL primary, GLD-1 TGE inh, EBV gp42 inh, MEX-5 binding)
N#Cc1ccc(-c2ccccc2)nc1SCC(=O)c1cccc(Cl)c1	none
COCCn1c(=O)[nH]c2cc(C(=O)NCCc3ccc(OC)c(OC)c3)ccc2c1=O	EBV gp42 inh 50.2
CCN(CC)CCCN1C=C2C(=O)C(C)(OC(=O)CCC(=O)OC)C(=O)C(Br)=C2C=C1c1ccc(OC)cc1 (configuration not stated)	Bcl-xL primary 31 (no result: EBV gp42 inh)
CC(=O)CC(c1ccc([N+](=O)[O-])cc1)c1c(O)c2ccccc2oc1=O (configuration not stated)	none
CC(C)OC(=O)C[N+](C)(C)CCN1C(=O)C2C(c3ccccc3)C=CC(c3ccccc3)C2C1=O (configuration not stated)	GLD-1 TGE inh 55.4
CCOC(=O)[C@H]1[C@H]2COc3ccc(Br)cc3[C@@H]2N2C(=O)CN(Cc3ccc(F)cc3)C(=O)[C@@]12C	none (no result: EBV gp42 inh, MEX-5 binding)
COCCCn1c(=NC(=O)c2ccccc2)c(C#N)cc2c(=O)n3cccc(C)c3nc21	Bcl-xL primary 181.0, E coli Lon inh 84.3, GLD-1 TGE inh 127.5, EBV gp42 inh 51.5, MEX-5 binding inconclusive
COc1cc2cc(CCCOC(=O)CCCC(=O)O)oc(=O)c2cc1OC	none (no result: EBV gp42 inh, MEX-5 binding)
O=C(/C=C/c1cccc(Cl)c1)NCc1cccs1	none
COc1cc(/C=C(/C#N)c2nc(-c3cc4ccccc4oc3=O)cs2)cc([N+](=O)[O-])c1O	EBV gp42 inh 64 (no result: Bcl-xL primary, E coli Lon inh, GLD-1 TGE inh, MEX-5 binding)
O=C(Nc1ccc2c(c1)nc1n2CCN(C2CCCCC2)C1)NC1CCCCC1	Bcl-xL primary 57, EBV gp42 inh 83 (no result: E coli Lon inh)
COC(=O)[C@@]1(Cc2ccccc2)[C@H]2c3cc(C(=O)N4CCCC4)n(Cc4ccsc4Br)c3C[C@H]2CN1C(=O)c1ccccc1	none (no result: E coli Lon inh, MEX-5 binding)
CCOn1c(=O)c(-c2cc3ccccc3o2)[n+]([O-])c2ccccc21	MEX-5 binding -42.8
CC(C)OC(=O)CC(=O)c1sc2nc3c(cc2c1N)CN(C)CC3	Bcl-xL primary 84.4, GLD-1 TGE inh 53.4, EBV gp42 inh 69.2, MEX-5 binding -30.6 (no result: E coli Lon inh)
COC(=O)CCC(=O)OC1(C)C(=O)C2=CN(C3CCCC3)C(c3ccc(OC)cc3)=CC2=C(Br)C1=O (configuration not stated)	Bcl-xL primary 34
C=CCN1C(=O)c2ccc(C(=O)OCC(=O)Nc3ccc(S(N)(=O)=O)cc3)cc2C1=O	none (no result: EBV gp42 inh)
CN1CCN(C2=C(Cl)C(=O)N(CCc3ccccc3)C2=O)CC1	Bcl-xL primary 51
CC(NC(=O)c1ccccc1)C(=O)OCC(=O)c1ccc(Br)cc1 (configuration not stated)	Bcl-xL primary 169.1 (no result: EBV gp42 inh)
CNc1ccc(/C=C(\C#N)c2ccccn2)cc1[N+](=O)[O-]	Bcl-xL primary 37
CCOC(=O)c1c(N)sn(-c2ccccc2)c1=S	none
O=C1C(Cl)=C(N2CCOCC2)C(=O)N1CCc1ccccc1	none
O=C1NN(c2cccc(Br)c2)C(=O)/C1=C/c1ccc(-c2cc([N+](=O)[O-])ccc2O)o1	EBV gp42 inh 100.8
Nc1c(C(=O)Nc2ccccc2)sc2nc(-c3cccnc3)ccc12	none (no result: E coli Lon inh)
O=C(Nc1ccc2[nH]c3c(c2c1)CCCC3)c1ccco1	Bcl-xL primary 52, EBV gp42 inh 68
COc1ccc2nc3ccccc3nc2c1NC(=O)c1ccc(Cl)cc1Cl	MEX-5 binding -53.2
O=C(O)CCN1C(=O)/C(=C/c2ccc(-c3nc4ccccc4s3)o2)SC1=S	MEX-5 binding inconclusive
Oc1ccc(Nc2nc(-c3ccccc3O)nc3ccccc23)cc1	none (no result: Bcl-xL primary, GLD-1 TGE inh, EBV gp42 inh)
O=c1[nH]c2cc3c(cc2cc1CN(Cc1ccc2c(c1)OCO2)Cc1nnnn1CC1CCCO1)OCO3 (configuration not stated)	Bcl-xL primary 70, GLD-1 TGE inh 65
O=S(=O)(Nc1cc(Sc2ncn[nH]2)c(O)c2ccccc12)c1ccccc1	none (no result: Bcl-xL primary, GLD-1 TGE inh, MEX-5 binding)
CCCOc1ccc(N)cc1N	Bcl-xL primary 117
O=[N+]([O-])c1cc(CN2CCCC2)c2cccnc2c1O	EBV gp42 inh 88 (no result: MEX-5 binding)
Cc1cc(C)c(C)c(S(=O)(=O)N2CCC(C(=O)NC3=NCCS3)CC2)c1C	none (no result: EBV gp42 inh, MEX-5 binding)
CCOC(=O)c1cc(C#N)c(SCC(=O)c2cc(C#N)c(SC)nc2C)[nH]c1=O	Bcl-xL primary 102.9, GLD-1 TGE inh 76.9
Cc1ccc(NC(=O)CN2C(=O)/C(=C3\SC(=S)N(C4CCS(=O)(=O)C4)C3=O)c3ccccc32)cc1 (configuration not stated)	EBV gp42 inh 105 (no result: Bcl-xL primary, GLD-1 TGE inh, MEX-5 binding)
COCCn1c(=N)c(S(=O)(=O)c2ccc(Br)cc2)cc2c(=O)n3ccccc3nc21	MEX-5 binding -45 (no result: EBV gp42 inh)
Cc1cccc2c3nc4ccccc4nc3n(C)c12	Bcl-xL primary 49 (no result: EBV gp42 inh)
Cn1c(=O)c(Nc2ccc(Cl)cc2)c2c3c(cccc31)C(=O)c1ccccc1-2	Bcl-xL primary active, GLD-1 TGE inh 172.0, EBV gp42 inh 176.4, MEX-5 binding -40.8 (no result: E coli Lon inh)
CCc1cc(C(=O)NCC(C)(C)N2CCOCC2)sc1C	none (no result: EBV gp42 inh)
O=c1cc2c(=O)oc3cc(O)c(O)oc3c2c(O)c1O	MEX-5 binding -84 (no result: Bcl-xL primary, GLD-1 TGE inh)
Cc1ccccc1NS(=O)(=O)c1cc(C(=O)N2CCCC2)ccc1C	Bcl-xL primary 48, MEX-5 binding inconclusive
CCCCC1=CC2=C(c3ccco3)C(=O)C(C)(OC(=O)c3ccc(OC)cc3)C(=O)C2=CN1Cc1ccc(OC)cc1 (configuration not stated)	none (no result: Bcl-xL primary, E coli Lon inh, GLD-1 TGE inh)
Cc1nn(-c2ccccc2)c2c1C(c1ccccc1)C(C#N)=C(N)O2 (configuration not stated)	EBV gp42 inh 131.0
CC1(C)Cc2c(C#N)c(N)n(-c3ccccc3)c(=S)c2CO1	none
COc1cccc(N=Nc2c(=O)[nH]n3c(=O)c4c([nH]c23)CCC4)c1	none
COc1ccc2nc(SC)c(C#N)cc2c1	none
N=c1c(S(=O)(=O)c2ccc(Br)cc2)cc2c(=O)n3ccccc3nc2n1C1CCCCC1	MEX-5 binding -45 (no result: EBV gp42 inh)
Cc1nn(CC(=O)Nc2ccccc2C(F)(F)F)c(=O)c2cccn12	none (no result: EBV gp42 inh)
CS(=O)(=O)Nc1nc2n(n1)C(c1ccccc1)C=C(c1ccc(Br)cc1)N2 (configuration not stated)	Bcl-xL primary 156.8, E coli Lon inh 99.3, GLD-1 TGE inh 157.4, EBV gp42 inh 58.0, MEX-5 binding -68.8
Cc1cc(C)c(S(=O)(=O)N2CCN(C(=O)C(C)Cn3cncn3)CC2)c(C)c1 (configuration not stated)	none (no result: EBV gp42 inh)
